Cycloheximide cs: counter-screen for Shiga toxin inhibitors: cycloheximide protein synthesis inhibition | 12% of 300,000 active | max response, % | cell reporter, cycloheximide protein synthesis inhibition counterscreen; in the data active = max response mostly above about 13%, no sharp cut-off; inactive = mostly below about 14%; also: read at 38.3 µM for the half of the compounds with a filed dose; 0% is about no effect
Pf growth 48h: inhibits P. falciparum growth in the first generation, 48 h | P. falciparum luciferase growth in erythrocytes, 48 h | Potency, µM (doses to about 28.7 µM), inactives show top-dose activity change, negative = inhibition, actives largely listed as inhibitors | 5.9% of 310,000 active; also: potency is read from the fitted curve at half-maximal effect; % is scaled to controls: 0 for no effect and ±100 for the full control effect
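Cell-based growth assay: transgenic P. falciparum expressing firefly luciferase, cultured in red cells within RPMI 1640 containing 0.5% w/v Albumax, 24 mM bicarbonate and gentamycin. A drop in luciferase activity indicates inhibition.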
NS1 function inh: influenza NS1 inhibition; Potency, µM (titrated, usually from 46.1 µM), for the others: at the highest dose activity, positive = more growth; 0.4% of 270,000 active; calls by dose curve; also: potency is read from the fitted curve at half-maximal effect; actives are rising curves; nearly all actives have a fitted effect of over 50% in size
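S. cerevisiae expressing influenza A NS1, grown in glucose, washed, then diluted 1:100 into pH 6.0 -URA galactose medium with 23 nl compound. Growth recovery read as OD600; NS1-free strain serves as control.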
FBPA Giardia inh: Giardia lamblia aldolase inhibition; A8B2U2; purified Giardia FBPA; Potency, µM (top dose mostly 59.6 µM), inactives show at the top dose activity, negative = inhibition, actives largely listed as inhibitors; 0.71% of 290,000 active; AID 2451; also: potency is read from the fitted curve at half-maximal effect; % is scaled to controls: 0 for no effect and ±100 for the full control effect; nearly all actives have a fitted effect of over 55% in size
Target sequence (A8B2U2 whole entry, looked up): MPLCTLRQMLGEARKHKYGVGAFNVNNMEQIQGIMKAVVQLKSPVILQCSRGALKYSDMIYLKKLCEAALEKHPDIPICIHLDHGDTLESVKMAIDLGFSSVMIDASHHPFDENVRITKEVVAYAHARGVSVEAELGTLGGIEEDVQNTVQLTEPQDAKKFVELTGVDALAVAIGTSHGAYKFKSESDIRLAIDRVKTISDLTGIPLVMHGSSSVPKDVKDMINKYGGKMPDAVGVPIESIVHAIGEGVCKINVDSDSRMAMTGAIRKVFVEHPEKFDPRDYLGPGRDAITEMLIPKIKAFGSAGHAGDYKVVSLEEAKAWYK
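Giardia FBPA (40 nM reagent) was preincubated 10 min at RT with compound (up to 57.5 uM final), then substrate plus GAPDH/TPI/NAD/arsenate coupling system with diaphorase/resazurin was added; resorufin fluorescence (525/598 nm) was read after 20 min.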
Pf growth 96h: P. falciparum growth inhibition at 96 hours | P. falciparum luciferase reporter growth, 96 h | Potency, µM (doses to about 28.7 µM), inactives show at the top dose activity change, negative = inhibition, usual class: inhibitors | 6.9% of 320,000 active; also: potency is read from the fitted curve at half-maximal effect; % is scaled to controls: 0 for no effect and ±100 for the full control effect
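Infected RBCs, 2% Hct / 0.05% parasitemia final; luciferase-reporter P. falciparum; cpd 96 h, 37 C, 5% CO2; luciferase detection reagent; luminescence.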
Shiga toxin inh: inhibitors of Shiga toxin in Vero cells. inhibition, % at 38.7 µM. AID 2315. 9.2% of 290,000 active. Vero cells, Shiga toxin protein synthesis inhibition reporter; in the data active = inhibition mostly above about 28%, no sharp cut-off; inactive = mostly below about 43%; also: 0% is about no effect
* = called active by the depositor; ? = inconclusive; . = no result shown; [ ] = another dose, or the depositor's remark. Most compounds without a hit are left out; they make up all but 21% or so of the library. Unless noted, calls follow the shape of the dose curve; as a rule, active = well fitted curve in the direction sought with a large enough effect; inconclusive = small, poorly fitted or top-dose-only effect, or another doubt; inactive = no such curve, though single readings can be large; an effect the other way counts as inactive or inconclusive.

SMILES	Cycloheximide cs	Pf growth 48h	NS1 function inh	FBPA Giardia inh	Pf growth 96h	Shiga toxin inh
CCCCCn1c(=O)[nH]c2cc(C(=O)N3CCN(c4ccc(C(C)=O)cc4)CC3)ccc2c1=O	-3	?	0%	6%	12µM*	-1
CC1CN(S(=O)(=O)c2cc(C(=O)N(CCc3ccccc3)Cc3ccccc3)ccc2Cl)CC(C)O1 (stereo not drawn)	.	5.2µM*	.	.	5.2µM*	.
Cc1cc2nnc(SCC(=O)NC3CCCCC3)n2c(N)n1	-7	5%	18%	2%	24%	23
CCOC(=O)c1c(C)[nH]c(C=Nc2ccc(OC)cc2)c1O	20*	-21%	12%	-27%	15µM*	84*
O=C(NC(=S)Nc1cccnc1)c1cccs1	20*	23%	-2%	?	?	42*
COCCOC(=O)c1c(NC(=O)CN2CCCc3ccccc32)sc(C(N)=O)c1C	1	?	4%	0%	10µM*	-5
CN(C)CCN(C(=O)c1cccs1)c1nc2cc3c(cc2s1)OCCO3	51*	77%	-3%	-18%	52%	82
COc1ccc(NC(=O)CN(C)C(=O)CCNS(=O)(=O)c2ccc(Br)cc2)cc1	-2	-3%	-8%	.	7%	-11
COc1ccc(-c2nn(-c3ccccc3)cc2C(=O)NC2CC2)cc1	.	-19%	.	.	?	.
Cc1ccc(C(=O)N2CCCC(Nc3ccc(C(C)C)cc3)C2)cn1 (stereo not drawn)	-3	-1%	9%	.	?	-1
CCOc1ccccc1-c1c2cc(O)c(=O)cc-2oc2cc(O)c(O)cc12	-3	13µM*	?	6.3µM*	26%	6
COC(=O)C1=C[C@@H](C(=O)OC)C2C3=C(C(=O)[C@@]2(C)NC(=O)c2ccccc2)[C@H](c2ccccc2)[C@@H]2C(=O)N(c4ccccc4)C(=O)[C@@H]2[C@@H]3C1 (stereo partly drawn)	1	.	.	-4%	.	-10
Cc1ccc(NC(=O)C2=CCN(S(=O)(=O)c3ccc(F)cc3)CC2)c(C)c1	-4	13%	3%	3%	0.33µM*	-8
COC(=O)c1ccccc1NC(=O)c1onc(C)c1Cl	0	31%	0%	5%	5.2µM*	-6
CC1=CC(C/C(C)=C/COc2ccc3ccc(=O)oc3c2)OC1=O (stereo not drawn)	16*	-7%	-3%	-18%	33%	24*
CCC(=O)N1CCc2cc(S(=O)(=O)CCC(=O)NCc3cccc(OC)c3)ccc21	-1	0%	-5%	.	6%	-10
Cc1ccccc1C(=O)Nc1cc(NC(=O)c2ccccc2C)cc(C(=O)O)c1	8	16%	?	8%	?	7
O=C(c1ccco1)N1CCN(C(=S)Nc2ccc(Br)cc2Cl)CC1	6	19%	-20%	.	?	-6
CN1CCC(N(C)C(=O)/C(C#N)=C/c2ccccc2)CC1	-7	1%	4%	-18%	1%	-1
COc1ccc(/C=C(\NC(=O)c2cccs2)C(=O)NN)cc1OC	3	-7%	12%	-1%	8%	-10
O=C(NNC1=Nc2ccccc2SC1)c1ccccc1F	39*	?	-1%	7%	?	72*
O=C(NNC(=O)C1CC(=O)N(Cc2ccccc2)C1)c1ccc(F)cc1 (stereo not drawn)	.	-20%	.	.	10%	.
COc1ccc(N(CC(=O)NCc2ccc(Cl)cc2)S(=O)(=O)c2ccccc2[N+](=O)[O-])c(OC)c1	-2	8.3µM*	?	-7%	38%	-18
Cc1ccccc1C(=O)N1CCN(CCNC(=O)C(=O)Nc2ccc(Br)cc2)CC1	10	-8%	-23%	-1%	?	-7
CCN(Cc1ccccc1)S(=O)(=O)c1csc(C(N)=O)c1	-1	20%	-1%	.	0%	-5
Cc1c(O)c(CN(C)C)cc2c1oc(=O)c1ccccc12	-3	4.1µM*	-40%	-5%	2.1µM*	-17
CCOC(=O)C1CCN(Cc2cc(=O)oc3c(C)c(C)ccc23)CC1	0	?	-4%	6%	-29%	15
CCOC(=O)c1sc(Nc2ccc(OCC)cc2)nc1C	16	-18%	0%	-6%	4%	35
Cc1ccc2nc(NC(=O)c3ccc(Br)o3)sc2c1	45*	51%	-7%	6%	?	95*
O=C(N/N=C/c1ccco1)c1cc(-c2ccc3ccccc3c2)n[nH]1	18*	.	-9%	1%	9%	23
